Laboratory results: the supplement of paper PMC6853941

test system: MCF10A; assay: perturbation Mahalanobis distance of morphological profile vs DMSO controls (Mahalanobis distance (SD units)); higher = stronger morphological change, active = 7 or more; conditions: screen batch: Batch1_Mahalanobis_Distance; 72 h
Method: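 MCF10A cells were seeded onto drugs dispensed acoustically into 384-well plates, using one dose per drug chosen from its human peak plasma concentration, and incubated for 72 h at 37 °C. Cells were stained for DNA, tubulin and mitochondria and imaged; 78 CellProfiler features were extracted, plate-normalised and compared with DMSO wells.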

Compound | perturbation Mahalanobis distance
C[C@]12CC[C@H]3[C@@H](CCC4=CC(=O)CC[C@@]43C)[C@@H]1CC[C@@H]2O [Testosterone] (0.17 µM) | 3.32 (inactive)
CN1C[C@H](C(=O)N[C@]2(C)O[C@@]3(O)[C@@H]4CCCN4C(=O)[C@H](Cc4ccccc4)N3C2=O)C[C@@H]2c3cccc4[nH]cc(c34)C[C@H]21 [Dihydroergotamine] (74 µM) | 2.63 (inactive)
C[C@]12Cc3cn[nH]c3C[C@@H]1CC[C@@H]1[C@@H]2CC[C@@]2(C)[C@H]1CC[C@]2(C)O [Stanozolol] (62.7 µM) | 2.14 (inactive)
CN(C)C(=O)Oc1ccc[n+](C)c1 [Pyridostigmine  Bromide] (5.5 µM) | 2.83 (inactive)
COc1cc2c(cc1OC)C1CC(=O)C(CC(C)C)CN1CC2 (stereo not drawn) [Tetrabenazine] (10 µM) | 4.2 (inactive)
O=[N+]([O-])O[C@H]1CO[C@H]2[C@@H]1OC[C@H]2O[N+](=O)[O-] [Isosorbide Dinitrate] (0.13 µM) | 2.18 (inactive)
CCC(C)C(C)(COC(N)=O)COC(N)=O (stereo not drawn) [Mebutamate] (144.2 µM) | 2.17 (inactive)
CC[C@@H](CO)NC(=O)[C@@H]1C=C2c3cccc4[nH]cc(c34)C[C@H]2N(C)C1 [Methylergonovine] (44 µM) | 2.29 (inactive)
O=C(O)CCCc1ccc(N(CCCl)CCCl)cc1 [Chlorambucil] (8.1 µM) | 2.75 (inactive)
Cc1cccc([C@H](C)c2cnc[nH]2)c1C [Dexmedetomidine] (42 µM) | 2.48 (inactive)
NC(=O)CS(=O)C(c1ccccc1)c1ccccc1 (stereo not drawn) [Armodafinil] (27.1 µM) | 3.56 (inactive)
COC[C@@H](NC(C)=O)C(=O)NCc1ccccc1 [Lacosamide] (49.9 µM) | 3.59 (inactive)
NC1CC1c1ccccc1 (stereo not drawn) [Tranylcypromine] (7.5 µM) | 2.27 (inactive)
O=C1CC[C@@]2(O)[C@H]3Cc4ccc(O)c5c4[C@@]2(CCN3CC2CC2)[C@H]1O5 [Naltrexone] (0.44 µM) | 3.73 (inactive)
NCC(CC(=O)O)c1ccc(Cl)cc1 (stereo not drawn) [Baclofen] (4.7 µM) | 1.93 (inactive)
CC(C)(O)C(=O)Nc1ccc([N+](=O)[O-])c(C(F)(F)F)c1 [Hydroxyflutamide] (27.1 µM) | 5.03 (inactive)
NCC1(CC(=O)O)CCCCC1 [Gabapentin] (122.6 µM) | 2.06 (inactive)
C[C@]12CC[C@H]3[C@@H](CC[C@@]45O[C@@H]4C(O)=C(C#N)C[C@]35C)[C@@H]1CC[C@@H]2O [Trilostane] (308.7 µM) | 3.36 (inactive)
CCN(C(C)=O)c1cccc(-c2ccnc3c(C#N)cnn23)c1 [Zaleplon] (1.6 µM) | 2.43 (inactive)

same assay, conditions: screen batch: Batch2_Mahalanobis_Distance; 72 h

Compound | perturbation Mahalanobis distance
C[C@]12CC[C@H]3[C@@H](CCC4=CC(=O)CC[C@@]43C)[C@@H]1CC[C@@H]2O [Testosterone] (0.17 µM) | 3.14 (inactive)
CN1C[C@H](C(=O)N[C@]2(C)O[C@@]3(O)[C@@H]4CCCN4C(=O)[C@H](Cc4ccccc4)N3C2=O)C[C@@H]2c3cccc4[nH]cc(c34)C[C@H]21 [Dihydroergotamine] (74 µM) | 3.4 (inactive)
C[C@]12Cc3cn[nH]c3C[C@@H]1CC[C@@H]1[C@@H]2CC[C@@]2(C)[C@H]1CC[C@]2(C)O [Stanozolol] (62.7 µM) | 3.12 (inactive)
CN(C)C(=O)Oc1ccc[n+](C)c1 [Pyridostigmine  Bromide] (5.5 µM) | 2.49 (inactive)
COc1cc2c(cc1OC)C1CC(=O)C(CC(C)C)CN1CC2 (stereo not drawn) [Tetrabenazine] (10 µM) | 3.85 (inactive)
O=[N+]([O-])O[C@H]1CO[C@H]2[C@@H]1OC[C@H]2O[N+](=O)[O-] [Isosorbide Dinitrate] (0.13 µM) | 2.62 (inactive)
CCC(C)C(C)(COC(N)=O)COC(N)=O (stereo not drawn) [Mebutamate] (144.2 µM) | 3.78 (inactive)
CC[C@@H](CO)NC(=O)[C@@H]1C=C2c3cccc4[nH]cc(c34)C[C@H]2N(C)C1 [Methylergonovine] (44 µM) | 3.37 (inactive)
O=C(O)CCCc1ccc(N(CCCl)CCCl)cc1 [Chlorambucil] (8.1 µM) | 8.46 (active)
Cc1cccc([C@H](C)c2cnc[nH]2)c1C [Dexmedetomidine] (42 µM) | 2.42 (inactive)
NC(=O)CS(=O)C(c1ccccc1)c1ccccc1 (stereo not drawn) [Armodafinil] (27.1 µM) | 2.45 (inactive)
COC[C@@H](NC(C)=O)C(=O)NCc1ccccc1 [Lacosamide] (49.9 µM) | 2.67 (inactive)
NC1CC1c1ccccc1 (stereo not drawn) [Tranylcypromine] (7.5 µM) | 3.55 (inactive)
O=C1CC[C@@]2(O)[C@H]3Cc4ccc(O)c5c4[C@@]2(CCN3CC2CC2)[C@H]1O5 [Naltrexone] (0.44 µM) | 3.37 (inactive)
NCC(CC(=O)O)c1ccc(Cl)cc1 (stereo not drawn) [Baclofen] (4.7 µM) | 1.48 (inactive)
CC(C)(O)C(=O)Nc1ccc([N+](=O)[O-])c(C(F)(F)F)c1 [Hydroxyflutamide] (27.1 µM) | 4.63 (inactive)
NCC1(CC(=O)O)CCCCC1 [Gabapentin] (122.6 µM) | 2.79 (inactive)
C[C@]12CC[C@H]3[C@@H](CC[C@@]45O[C@@H]4C(O)=C(C#N)C[C@]35C)[C@@H]1CC[C@@H]2O [Trilostane] (308.7 µM) | 2.45 (inactive)
CCN(C(C)=O)c1cccc(-c2ccnc3c(C#N)cnn23)c1 [Zaleplon] (1.6 µM) | 3.38 (inactive)
